In PubChem BioAssay (NCATS):
Records with an inconclusive call do not appear. The source made the active and inactive calls. Unless noted, the call rests on the fitted dose curve; in most records, active means well fitted curve in the direction sought with a large enough effect; inconclusive means small, poorly fitted or top-dose-only effect, or another doubt; inactive means no such curve, though single readings can be large; an effect the other way counts as inactive or inconclusive.

target: ATP-dependent 6-phosphofructokinase (Trypanosoma brucei brucei) (UniProt O15648); test: qHTS Assay to Find Inhibitors of T. brucei phosphofructokinase: hit validation (AID 492961);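 further: luminescence reports ADP formed as PFK phosphorylates fructose-6-phosphate with ATP; on the % scale 0 is the no-effect control and ±100 the full control effect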; settings: T. brucei PFK, ADP-Glo luminescence; series mostly up to 51.4 µM; activity change, negative = inhibition: at the top concentration
Sequence (O15648 whole entry, looked up): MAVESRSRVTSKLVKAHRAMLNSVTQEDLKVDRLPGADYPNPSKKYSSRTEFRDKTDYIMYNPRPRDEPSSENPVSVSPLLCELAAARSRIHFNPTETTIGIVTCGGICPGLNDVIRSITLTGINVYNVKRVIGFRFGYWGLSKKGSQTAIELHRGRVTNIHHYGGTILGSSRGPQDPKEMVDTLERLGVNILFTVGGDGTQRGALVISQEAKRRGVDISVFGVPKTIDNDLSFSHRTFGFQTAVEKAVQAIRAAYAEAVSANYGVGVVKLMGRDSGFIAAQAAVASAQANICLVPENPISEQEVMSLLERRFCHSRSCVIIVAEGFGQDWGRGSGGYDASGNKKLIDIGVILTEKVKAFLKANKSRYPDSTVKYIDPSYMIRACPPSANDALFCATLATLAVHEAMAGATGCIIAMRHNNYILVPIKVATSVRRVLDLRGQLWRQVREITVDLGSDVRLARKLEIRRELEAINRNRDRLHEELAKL
How it was run: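 PFK 1.25 nM, F6P 0.5 mM, ATP 0.1 mM, MgCl2 5 mM, 0.1 M TEA pH 8.0, Tween20 0.01%, BSA 0.1%; 45 min RT. ADP-Glo two-step detection, luminescence. qHTS titration; curve fitting with curve-class categorization.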

SMILES	activity change, negative = inhibition	outcome
CCCSc1ccc2nc(NC(=O)OC)[nH]c2c1	1.37% [at 24.3 µM] (inactive)	–
CCCOC(=O)c1ccc(O)cc1	1.19% (inactive)	–
O=C(CCN1CCN(CCO)CC1)N1c2ccccc2Sc2ccc(C(F)(F)F)cc21	4.2% (inactive)	–
CCCCCCCCCCCC(=O)[O][Sn]([CH2]CCC)([CH2]CCC)[O]C(=O)CCCCCCCCCCC	15.8% (inactive)	–
C=CCCCCCCCCC(=O)O	-4.77% (inactive)	–
CCCCCCCCCCCCCCCCCC(=O)O	11.5% (inactive)	–
CN1[C@@H]2CC[C@H]1CC(OC(c1ccccc1)c1ccccc1)C2 (stereo not given in full)	–	inactive
C=CCN1C(=O)C(CC(C)C)NC1=S (stereo not given)	–	inactive
Cc1ccc(C(=O)c2ccc(CC(=O)O)n2C)cc1	-4.2% [at 24.3 µM] (inactive)	–
Nc1ccc(C(=O)O)c(O)c1	7.89% (inactive)	–
O=C1CN(/N=C/c2ccc([N+](=O)[O-])o2)C(=O)N1	8.55% (inactive)	–
CCOC(=O)c1ccccc1O	-3.11% (inactive)	–
O=C(O)[C@H](CC(=O)N1C[C@H]2CCCC[C@H]2C1)Cc1ccccc1	1.9% (inactive)	–
Cc1[nH]cnc1CN1CCc2c(c3ccccc3n2C)C1=O	-7.07% (inactive)	–
O=C(O)COc1ccc(C(=O)c2cccs2)c(Cl)c1Cl	–	inactive
O=c1[nH]c2ccccc2n1CCCN1CCN(C(c2ccccc2)c2ccccc2)CC1	-7.67% (inactive)	–
COc1ccc(-c2cc(=S)ss2)cc1	0% (inactive)	–
O=C(O)[C@H](O)[C@@H](O)[C@H](O)[C@H](O)CO	-2.36% (inactive)	–
Nc1cc(-c2ccncc2)c[nH]c1=O	0.773% (inactive)	–

test system: not listed separately; test: Validation screen for small molecules that induce genotoxicity in human embryonic kidney (HEK293T) cells expressing luciferase-tagged ELG1 (AID 493106); settings: luminescence; series mostly up to 46.1 µM; activity change, positive = ELG1 induction: at the top concentration; further: potency means the concentration at half of the fitted maximal effect; on activity change, positive = ELG1 induction: 0% is about no effect
How it was run: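 HEK293T cells expressing luciferase-tagged ELG1 were exposed to compound or DMSO vehicle for 16 hr at 37 °C, 5% CO2. Genotoxic stress raises ELG1 levels, so increased luciferase signal after ONE-Glo addition and 30 min at room temperature marks hits.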

SMILES	activity change, positive = ELG1 induction	Potency
CN1CCc2cc(O)c(O)cc2C(c2ccccc2)C1 (stereo not given)	-3.58% (inactive)	–
CSc1nc(N)c2ncn([C@@H]3O[C@H](COP(=O)(O)OP(=O)(O)OP(=O)(O)O)[C@@H](O)[C@H]3O)c2n1	-1.14% (inactive)	–
C#C[C@]1(O)CC[C@H]2[C@@H]3CCC4=Cc5oncc5CC4(C)[C@H]3CCC21C (stereo not given in full)	-19% (inactive)	–
CCOC(=O)C1=C(C)NC(C)=C(C(=O)OCC)C1c1c(F)c(F)c(F)c(F)c1F	-18.2% (inactive)	–
Nc1ncnc2c1ncn2[C@@H]1O[C@H](COP(=O)(O)OP(=O)(O)OP(=O)(O)OP(=O)(O)OC[C@@H]2O[C@H](n3cnc4c(N)ncnc43)[C@@H](O)[C@H]2O)[C@@H](O)[C@H]1O	-4.03% (inactive)	–
Fc1cccc(/C=N/N=C/c2cccc(F)c2)c1	–	23.1 µM (active)
CN1CCc2cccc3c2C1Cc1ccc(O)c(O)c1-3 (stereo not given)	-10.2% (inactive)	–
NC(N)=NC(=O)c1nc(Cl)c(N2CCCCCC2)nc1N	-4.48% (inactive)	–
CC(C)(C=O)Cc1cc(C(C)(C)C)c(O)c(C(C)(C)C)c1	-7.1% (inactive)	–
C=CC(=O)c1ccc(CCCCCC)cc1	3.67% (inactive)	–
O=C(Nc1cccc(C(=O)Nc2ccc(S(=O)(=O)O)c3cc(S(=O)(=O)O)cc(S(=O)(=O)O)c23)c1)Nc1cccc(C(=O)Nc2ccc(S(=O)(=O)O)c3cc(S(=O)(=O)O)cc(S(=O)(=O)O)c23)c1	-7.7% (inactive)	–
O=c1[nH]c2cc(C(F)(F)F)ccc2n1-c1cc(C(F)(F)F)ccc1O	-10.4% (inactive)	–

target: ATPase family AAA domain-containing protein 5 (Homo sapiens) (UniProt Q96QE3); test: Validation screen for small molecules that inhibit ELG1-dependent DNA repair in human embryonic kidney (HEK293T) cells expressing luciferase-tagged ELG1 (AID 493107); settings: HEK293T ELG1-luciferase level, luminescence, 5-fluorouridine co-treatment, 16 h; series mostly up to 46.1 µM; activity change, negative = decrease: at the top concentration;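 further: cells co-treated with the DNA-damaging agent 5-fluorouridine alongside compound; on the % scale 0 is the no-effect control and ±100 the full control effect; inhibitors lower the ELG1-luciferase luminescence signal; nearly all actives have a fitted effect of over 70% in size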
Sequence (Q96QE3 whole entry, looked up, the tested form may be a part): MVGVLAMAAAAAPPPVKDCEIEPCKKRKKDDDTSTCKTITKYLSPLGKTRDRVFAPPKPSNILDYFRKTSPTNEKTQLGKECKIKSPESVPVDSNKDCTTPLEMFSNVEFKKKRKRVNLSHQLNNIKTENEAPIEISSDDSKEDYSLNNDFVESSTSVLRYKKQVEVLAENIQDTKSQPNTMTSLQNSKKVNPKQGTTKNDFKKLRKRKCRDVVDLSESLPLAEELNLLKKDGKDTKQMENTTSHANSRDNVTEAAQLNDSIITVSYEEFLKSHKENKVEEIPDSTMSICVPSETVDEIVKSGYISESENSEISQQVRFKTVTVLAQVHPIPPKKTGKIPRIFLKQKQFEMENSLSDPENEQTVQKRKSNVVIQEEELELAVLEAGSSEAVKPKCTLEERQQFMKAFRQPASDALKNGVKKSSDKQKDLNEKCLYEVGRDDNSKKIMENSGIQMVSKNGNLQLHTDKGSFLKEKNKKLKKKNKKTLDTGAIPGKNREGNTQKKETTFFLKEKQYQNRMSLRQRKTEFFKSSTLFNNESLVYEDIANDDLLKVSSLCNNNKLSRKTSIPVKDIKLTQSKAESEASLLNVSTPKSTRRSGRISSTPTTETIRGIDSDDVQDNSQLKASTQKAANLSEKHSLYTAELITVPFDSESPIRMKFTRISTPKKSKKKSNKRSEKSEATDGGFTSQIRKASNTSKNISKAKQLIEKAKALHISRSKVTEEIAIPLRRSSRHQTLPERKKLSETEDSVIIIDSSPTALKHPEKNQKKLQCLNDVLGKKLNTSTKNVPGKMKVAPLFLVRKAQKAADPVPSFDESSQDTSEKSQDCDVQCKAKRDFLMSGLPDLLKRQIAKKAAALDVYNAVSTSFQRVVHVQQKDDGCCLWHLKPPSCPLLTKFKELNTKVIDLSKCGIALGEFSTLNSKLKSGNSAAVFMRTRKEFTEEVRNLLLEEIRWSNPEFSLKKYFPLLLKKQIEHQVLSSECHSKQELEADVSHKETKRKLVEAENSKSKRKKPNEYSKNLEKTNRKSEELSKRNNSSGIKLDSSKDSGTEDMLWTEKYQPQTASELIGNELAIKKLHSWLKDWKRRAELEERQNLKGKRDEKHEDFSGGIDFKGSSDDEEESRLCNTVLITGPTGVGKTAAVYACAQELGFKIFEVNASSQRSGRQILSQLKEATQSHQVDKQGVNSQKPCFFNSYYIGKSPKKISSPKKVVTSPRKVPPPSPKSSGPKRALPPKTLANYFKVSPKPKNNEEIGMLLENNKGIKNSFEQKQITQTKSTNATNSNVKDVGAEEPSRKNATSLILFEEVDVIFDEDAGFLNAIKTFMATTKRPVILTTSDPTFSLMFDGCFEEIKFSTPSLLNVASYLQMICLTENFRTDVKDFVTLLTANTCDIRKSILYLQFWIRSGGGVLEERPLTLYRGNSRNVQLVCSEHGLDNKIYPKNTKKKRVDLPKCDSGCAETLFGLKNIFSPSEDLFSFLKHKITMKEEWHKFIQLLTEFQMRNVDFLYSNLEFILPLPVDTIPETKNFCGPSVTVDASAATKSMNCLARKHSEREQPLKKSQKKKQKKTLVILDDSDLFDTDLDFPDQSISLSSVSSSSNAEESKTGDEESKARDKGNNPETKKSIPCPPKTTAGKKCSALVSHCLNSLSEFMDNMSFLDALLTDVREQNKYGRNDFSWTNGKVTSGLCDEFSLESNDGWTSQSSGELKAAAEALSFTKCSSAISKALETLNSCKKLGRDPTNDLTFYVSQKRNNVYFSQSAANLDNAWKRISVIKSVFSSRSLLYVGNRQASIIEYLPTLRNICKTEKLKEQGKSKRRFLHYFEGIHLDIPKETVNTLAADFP
How it was run: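 HEK293T cells expressing luciferase-tagged ELG1 were co-treated with 5-fluorouridine and compound or DMSO for 16 hr at 37 °C, 5% CO2. Luciferase activity was then read with ONE-Glo after 30 min at room temperature; suppressed signal indicates blocked ELG1 function.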

SMILES	activity change, negative = decrease
NC(N)=NC(=O)c1nc(Cl)c(N2CCCCCC2)nc1N	14.2% (inactive)
CC(C)(C=O)Cc1cc(C(C)(C)C)c(O)c(C(C)(C)C)c1	-1.33% (inactive)
O=C(Nc1cccc(C(=O)Nc2ccc(S(=O)(=O)O)c3cc(S(=O)(=O)O)cc(S(=O)(=O)O)c23)c1)Nc1cccc(C(=O)Nc2ccc(S(=O)(=O)O)c3cc(S(=O)(=O)O)cc(S(=O)(=O)O)c23)c1	-17.5% (inactive)

target: Thyrotropin-releasing hormone receptor (Homo sapiens) (UniProt P34981); test: qHTS for Small Molecule Agonists and Allosteric Enhancers of Human TRH Receptor: Validation Screen for Agonists (AID 493127;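 active means calcium activation more than 3 SD above the typical response in the agonist read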;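 further: intracellular calcium rise by fluo-8 fluorescence before TRH EC20 addition; 0% is about no effect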); settings: TRH receptor agonist cell assay; at 2 µM; stronger effect = higher value
Sequence (P34981 whole entry, looked up): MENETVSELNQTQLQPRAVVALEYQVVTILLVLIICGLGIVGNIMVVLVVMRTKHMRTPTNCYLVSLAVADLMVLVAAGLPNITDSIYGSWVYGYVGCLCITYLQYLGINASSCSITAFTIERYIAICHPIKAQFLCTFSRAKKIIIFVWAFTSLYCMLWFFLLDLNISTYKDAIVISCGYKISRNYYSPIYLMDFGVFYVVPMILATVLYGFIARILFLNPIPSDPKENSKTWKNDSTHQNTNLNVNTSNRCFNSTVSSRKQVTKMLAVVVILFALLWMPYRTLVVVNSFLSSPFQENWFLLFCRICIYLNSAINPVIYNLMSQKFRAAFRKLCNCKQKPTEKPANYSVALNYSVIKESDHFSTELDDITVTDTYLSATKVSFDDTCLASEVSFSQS
How it was run: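 TRHR-expressing cells were plated overnight in serum-containing medium, then loaded with fluo-8 calcium dye at room temperature for 30 min–1.5 h. After a 10 s baseline, compound was pin-transferred and calcium fluorescence (ex 480/em 530) read kinetically for agonist response.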

SMILES	activation
CN1CCc2cc(O)c(O)cc2C(c2ccccc2)C1 (stereo not given)	-0.188% (inactive)
CC(C)(C)c1ccc(S(=O)(=O)/C=C/C#N)cc1	7.44% (inactive)
CN1CCc2cccc3c2C1Cc1ccc(O)c(O)c1-3 (stereo not given)	0.125% (inactive)
N.N.O=C(O)C1(C(=O)O)CCC1.[Pt]	-0.5% (inactive)
CC(C)(C=O)Cc1cc(C(C)(C)C)c(O)c(C(C)(C)C)c1	-9.5% (inactive)
O=C(Nc1cccc(C(=O)Nc2ccc(S(=O)(=O)O)c3cc(S(=O)(=O)O)cc(S(=O)(=O)O)c23)c1)Nc1cccc(C(=O)Nc2ccc(S(=O)(=O)O)c3cc(S(=O)(=O)O)cc(S(=O)(=O)O)c23)c1	0.875% (inactive)
O=c1[nH]c2cc(C(F)(F)F)ccc2n1-c1cc(C(F)(F)F)ccc1O	1.88% (inactive)

test system: not listed separately; test: Nrf2 qHTS screen for inhibitors: Validation (AID 493153; active means well fitted inhibition curve with a large enough effect in the main read-out, with a control signal flat, not every such curve was filed as active; on activity change, negative = inhibition: % of control where 0% means no effect); settings: A549 ARE-Fluc reporter, 18-24 h; Potency: luciferase luminescence; viability change: measured here: cytotoxicity max response; luciferase luminescence, at 46.1 µM (top of the series); activity change, negative = inhibition: at the top concentration
How it was run: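 A549 cells carrying an ARE-driven firefly luciferase reporter, in 5% FBS OPTI-MEM, were treated with compounds in concentration-response for 18-24 h at 37°C. Viability was read by CellTiter-Fluor fluorescence, then Nrf2 activity by luciferase luminescence.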

SMILES	activity change, negative = inhibition	viability change [%]
Nc1nc(Cl)nc2c1ncn2[C@@H]1O[C@H](COP(=O)(O)OP(=O)(O)OP(=O)(O)O)[C@@H](O)[C@H]1O	-11% (inactive)	3.12
CN1CCc2cc(O)c(O)cc2C(c2ccccc2)C1 (stereo not given)	-1.6% (inactive)	-7.53
CSc1nc(N)c2ncn([C@@H]3O[C@H](COP(=O)(O)OP(=O)(O)OP(=O)(O)O)[C@@H](O)[C@H]3O)c2n1	-11.6% (inactive)	-1.62
CC(C)(C)c1ccc(S(=O)(=O)/C=C/C#N)cc1	-1.23% (inactive)	4.47
Nc1ncnc2c1ncn2[C@@H]1O[C@H](COP(=O)(O)OP(=O)(O)OP(=O)(O)OP(=O)(O)OC[C@@H]2O[C@H](n3cnc4c(N)ncnc43)[C@@H](O)[C@H]2O)[C@@H](O)[C@H]1O	34.6% (inactive)	2.98
Fc1cccc(/C=N/N=C/c2cccc(F)c2)c1	61.1% (inactive)	1.98
CN1CCc2cccc3c2C1Cc1ccc(O)c(O)c1-3 (stereo not given)	-0.322% (inactive)	0.0644
Cc1cc(NC(=O)Nc2ccc3c(ccn3C)c2)sn1	32.9% (inactive)	3.91
NC(N)=NC(=O)c1nc(Cl)c(N2CCCCCC2)nc1N	0.988% (inactive)	-0.682
CC(C)(C=O)Cc1cc(C(C)(C)C)c(O)c(C(C)(C)C)c1	-10.9% (inactive)	5.81
O=C(Nc1cccc(C(=O)Nc2ccc(S(=O)(=O)O)c3cc(S(=O)(=O)O)cc(S(=O)(=O)O)c23)c1)Nc1cccc(C(=O)Nc2ccc(S(=O)(=O)O)c3cc(S(=O)(=O)O)cc(S(=O)(=O)O)c23)c1	4.67% (inactive)	-3.71
O=c1[nH]c2cc(C(F)(F)F)ccc2n1-c1cc(C(F)(F)F)ccc1O	-10.8% (inactive)	-2.14
